Compound activity deposited in PubChem BioAssay by National Center for Advancing Translational Sciences (NCATS).
ELG1 genotox: qHTS screen for small molecules that induce genotoxicity in human embryonic kidney (HEK293T) cells expressing luciferase-tagged ELG1; Potency, µM (highest dose often 46 µM), actives largely listed as activators; HEK293T ELG1-luciferase reporter, luminescence, 16 h; AID 504466, 2011; 330,000 compounds, 1.3% hits; also: nearly all actives have a fitted effect of over 60% in size
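DMSO vehicle served as control against compound-treated ELG1-luciferase HEK293T cells; exposure lasted 16 hr at 37 °C and 5% CO2, followed by ONE-Glo luminescence detection after 30 min.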
NPC1 prom act: qHTS Assay for NPC1 Promoter Activators; Huh7 NPC1 promoter luciferase reporter, 24 h; Potency, µM (series often up to 9.22 µM), actives largely listed as activators; 320,000 compounds, 2.4% hits; AID 485313, 2010; also: nearly all actives have a fitted effect of over 60% in size
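Compounds in DMSO were transferred onto Huh7 NPC1-luciferase reporter cells pre-incubated 2 h; after 24 h at 37 °C, Amplite reagent was dispensed and luminescence recorded 10 min later.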
KinaseGlo FLuc: Counterscreen for Luciferase (Kinase-Glo TM) Inhibition; Potency, µM (highest dose often 38.3 µM), most hits filed as inhibitors; 200,000 compounds, 0.28% hits; Luciferin 4-monooxygenase (Photuris pensylvanica), Q27757; Kinase-Glo luciferase, ATP luminescence, 8 min; also: nearly all actives have a fitted effect of over 60% in size
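Compounds were added to a substrate mix at pH 7.2 (50 mM imidazole, 10 uM ATP, within the enzyme's linear range), followed by Kinase-Glo detection reagent; luminescence was measured after 8 minutes at ambient temperature.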
Rab9 prom act: qHTS Assay for Rab9 Promoter Activators. Huh7 Rab9 promoter-luciferase reporter, luminescence, 24 h. Potency, µM (doses to about 9.22 µM), usual class: activators. 320,000 compounds, 2.8% hits. AID 485297, 2010; also: nearly all actives have a fitted effect of over 60% in size
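Luciferase signal after 10 min detection reagent at ambient indicates Rab9 promoter upregulation; stably transfected Huh7 cells were treated 24 h with compound in DMSO at 37 °C, 5% CO2.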
SMN2 splice up: qHTS Assay for Enhancers of SMN2 Splice Variant Expression; 210,000 compounds, 2.8% hits; HEK293 SMN2-luciferase splicing reporter, luminescence, 30-36 h; Potency, µM (doses to about 46.1 µM), hits mostly activators; also: nearly all actives have a fitted effect of over 55% in size
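HEK293 cells carry an SMN2 minigene-luciferase reporter in which exon 7 inclusion puts luciferase in frame. Cells were seeded at 2000 cells/well, attached for 10-12 hours, then exposed to compounds for 30-36 hours at 37C before ONE-Glo luminescence.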
FLuc modulator: qHTS profiling assay for firefly luciferase inhibitor/activator using purifed enzyme and Km concentrations of substrates (counterscreen for miR-21 project); purified FLuc, Km substrates, luminescence inhibition; Potency, µM (top dose mostly 57.5 µM), hits mostly inhibitors; 360,000 compounds, 6.9% hits; AID 588342, 2011; also: nearly all actives have a fitted effect of over 55% in size
Target sequence (P08659 whole entry, looked up): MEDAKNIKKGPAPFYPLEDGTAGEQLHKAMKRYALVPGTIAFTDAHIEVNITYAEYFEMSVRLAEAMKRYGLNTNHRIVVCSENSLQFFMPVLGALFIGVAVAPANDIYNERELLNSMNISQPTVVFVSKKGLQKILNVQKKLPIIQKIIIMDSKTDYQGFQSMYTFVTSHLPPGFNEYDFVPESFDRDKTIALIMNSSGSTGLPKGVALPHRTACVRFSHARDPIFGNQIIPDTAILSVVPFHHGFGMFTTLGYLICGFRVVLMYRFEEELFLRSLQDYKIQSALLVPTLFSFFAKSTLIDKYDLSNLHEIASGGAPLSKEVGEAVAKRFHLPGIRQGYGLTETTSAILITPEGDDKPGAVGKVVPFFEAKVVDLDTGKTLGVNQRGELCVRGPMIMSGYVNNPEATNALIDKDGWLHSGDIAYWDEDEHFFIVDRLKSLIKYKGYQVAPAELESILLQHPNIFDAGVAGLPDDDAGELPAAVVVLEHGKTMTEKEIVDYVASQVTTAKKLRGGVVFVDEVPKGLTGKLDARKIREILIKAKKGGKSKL
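Purified P. pyralis luciferase (10nM final) with 10uM D-luciferin and 10uM ATP (Km levels) in 50mM Tris acetate pH 7.5, 10mM Mg acetate, 0.01% Tween-20, 0.05% BSA; qHTS 6-point titration, ~60 µM downward; luminescence read.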
Numbers stand for hits; n = inactive; u = inconclusive; x = not tested or not shown; [ ] = remark or other dose. Most compounds without a hit are left out; they make up all but 7.3% or so of the library. Calls follow the shape of the dose curve; as a rule, active = well fitted curve in the direction sought with a large enough effect; inconclusive = small, poorly fitted or top-dose-only effect, or another doubt; inactive = no such curve, though single readings can be large; an effect the other way counts as inactive or inconclusive.

SMILES	ELG1 genotox	NPC1 prom act	KinaseGlo FLuc	Rab9 prom act	SMN2 splice up	FLuc modulator
Cc1ccc(/C=C2\SC(=O)N(CCC(=O)N3CCN(C)CC3)C2=O)cc1	u	u	x	n	x	13.5µM
Cc1cccc(-c2nc3cc(NC(=O)C4CCCO4)ccc3o2)c1 (stereo not drawn)	1.2µM	0.32µM	u	0.28µM	1µM	0.85µM
Cc1nn(-c2ccccc2)c(C)c1C(=O)OCC(=O)Nc1cccc(S(N)(=O)=O)c1	n	n	x	n	x	u
CCOc1ccc(-c2csc(NC(=O)c3ccco3)n2)cc1	u	n	x	u	x	12µM
O=[N+]([O-])c1cccc(-c2nnc(-c3ccccc3)o2)c1	u	2.8µM	n	2.2µM	20µM	15µM
Cc1nn(C)c(=O)n1-c1ccc(OCc2ccccc2)cc1	n	u	n	u	11µM	u
CCOc1cc(CNc2ccc(O)cc2)cc(Cl)c1OCc1ccccc1	x	x	x	x	n	n
COc1ccccc1CNS(=O)(=O)c1cc(C(=O)Nc2cccc(C(F)(F)F)c2)ccc1F	x	x	x	x	x	n
CCc1ccccc1NC(=O)Nc1nnc(N(C)Cc2ccccc2)s1	x	x	x	x	x	n
Cc1ccc(-c2cn3c(n2)CCCC3)cc1	n	n	n	n	n	n
Fc1cccc(F)c1-c1nc(-c2ccncc2)no1	u	u	x	2µM	x	16.9µM
N#C/C(=C\c1ccc[nH]1)C(=O)c1ccccc1	n	n	x	n	x	17µM
COc1ccccc1C(=O)NCC(=O)N/N=C/c1ccc2c(c1)OCO2	n	n	x	n	x	16.9µM
Cc1cc(N2CCN(C)CC2)nc2ccc(NC(=S)N3CCN(c4ccc(F)cc4)CC3)cc12	n	n	n	n	n	n
CC(c1ccccc1)c1nnc(NC(=O)Nc2ccccc2F)s1 (stereo not drawn)	n	u	x	n	x	u
CCN(CC)S(=O)(=O)c1ccc2c(c1)N(CC(=O)Nc1ccc(F)cc1F)C(=O)C1CCCN21 (stereo not drawn)	x	x	x	x	x	n
Cc1nc(NC(=O)c2ccco2)sc1C(=O)O	n	n	x	n	x	10.7µM
COc1cccc(CNC(=O)c2ccc(Cn3c(SCc4ccccc4)nc4cccnc43)cc2)c1	x	x	x	x	x	5.36µM
O=C(CCCc1ccccc1)Nc1cccc(C(=O)O)c1	n	0.32µM	n	0.25µM	1.6µM	0.38µM
Cc1nnc(SCC(=O)NC2CC2)s1	n	n	x	n	x	n
C=C(Nc1ccc(OC)cc1)C(=O)OC	x	x	n	x	n	x
Cc1oc2ncn(CC(C)C)c(=O)c2c1C(=O)N1CCN(c2ccc(F)cc2)CC1	x	x	x	x	x	n
Fc1cccc(Cl)c1Cn1nnc(-c2ccc3c(c2)OCO3)n1	u	u	n	u	13µM	12µM
O=C(NCC(O)c1ccccc1)c1cccs1 (stereo not drawn)	u	2.51µM	x	u	x	16.9µM
COC(=O)CCC(=O)OC1(C)C(=O)C=C2C=C(C3CC3)N(c3ccc(OC)cc3)C=C2C1=O (stereo not drawn)	x	x	n[7.66 µM]	x	n[9.22 µM]	x
SMILES	ELG1 genotox	NPC1 prom act	KinaseGlo FLuc	Rab9 prom act	SMN2 splice up	FLuc modulator
C/C=C1/C(=O)C[C@@H]2[C@H]3CCC4=CC(=O)CC[C@]4(C)[C@@H]3CC[C@]12C	x	x	x	x	n	x
O=C(Nc1cccnc1)c1ccc(-c2cc(Cl)ccc2Cl)o1	n	n	n	n	n	17µM
Clc1ccc(-c2cc(CN3CCOCC3)no2)cc1	u	1.58µM	x	0.891µM	x	12µM
COc1cccc(/C=C/C(=O)OCC(=O)NCc2ccco2)c1OC	n	n	n	n	n	n
O=C(O)c1ccc(-c2ccc(/C=N/Nc3ccc([N+](=O)[O-])cc3)o2)cc1	n	n	x	n	x	17µM
O=C(Nc1cccc(Cl)c1)Nc1cccc(C(=O)O)c1	n	0.316µM	x	0.355µM	x	0.477µM
Cc1ccccc1NC(=O)CSc1nnc(-c2cccc(Cl)c2)o1	x	x	x	x	x	n
CCS(=O)(=O)N1CCCC(C(=O)NCCOC)C1 (stereo not drawn)	x	x	x	x	x	n
Cc1cc(N/N=C/c2cccc(Cl)c2)nc(-n2nc(C)cc2C)n1	n	n	x	n	x	n
COc1ccc(-c2csc(Nc3ncccc3C)n2)cc1OC	n	u	n	u	u	n[2.3 µM]
Cc1csc(NC(=O)c2cc3ccccc3o2)n1	u	u	x	1.4µM	x	0.95µM
O=C(O)CSc1nnc(-c2ccc3c(c2)OCO3)o1	n	n	n	n	n	u
O=C(CC(c1cccs1)N1Cc2ccccc2C1=O)Nc1cccc(F)c1 (stereo not drawn)	x	x	x	x	x	n
O=C(Nc1ncc(Cc2ccccc2)s1)C1COc2ccccc2O1 (stereo not drawn)	n	1.6µM	n	2.8µM	10µM	3µM
COC(=O)c1cnn(-c2ccc(C(=O)Nc3ccc(C(C)=O)cc3)cc2)c1N	x	n	x	n	x	n
O=C1NC(=O)/C(=C\c2ccc(OCc3cnc(Cl)s3)cc2)S1	n	n	n	n	n	u
Cc1ccccc1Nc1c(-c2ccc(N3CCOCC3)cc2)nc2ccc(Br)cn12	x	x	x	x	n	3.4µM
CNc1cnn(-c2ccc(C)cc2)c(=O)c1Cl	u	1.6µM	n	3.2µM	11µM	13µM
C=CCSc1nn2c(=O)c3ccccc3nc2s1	u	2.5µM	n	3.2µM	u	13µM
COc1ccc(OC)c(Nc2nc3ccccc3n3c(C)nnc23)c1	x	x	x	x	n	n
CCOCC(=O)Nc1ccc(OCc2ccccc2)cc1	u	n	n	u	u	17µM
Cc1ccc(SCC(=O)Nc2ccc(-c3nnc(-c4ccco4)o3)cc2)cc1	u	2.5µM	n	3.5µM	u	n
O=C(Cn1c(=O)n(-c2ccc(F)cc2)c(=O)c2sc3ccccc3c21)NC1CCCCC1	x	x	x	x	n	n
CCOC(=O)c1cccc(NC(=O)NCCc2c(C)nn(C)c2C)c1	x	x	x	x	x	n
Cc1ccc2c(c1)-c1nc(-c3ccc4c(c3)NC(=O)CO4)cc(-c3ccc(Cl)cc3)c1CO2	x	x	x	x	n	n
SMILES	ELG1 genotox	NPC1 prom act	KinaseGlo FLuc	Rab9 prom act	SMN2 splice up	FLuc modulator
COC(=O)c1ccc(-c2nc(-c3cccs3)no2)cc1	0.37µM	0.32µM	u	u	n	0.15µM
COc1cccc2[nH]c3c(N4CCCCC4)ncnc3c12	n	n	n	n	n	13µM
Cc1cn2c(=O)cc(COC(=O)c3cccc(NC(=O)COc4ccccc4Cl)c3)nc2s1	x	x	x	x	x	4.8µM
COc1cc(C=C(c2nc3ccccc3s2)c2nc3ccccc3s2)ccc1O	n	n	n	n	n	u
Cc1ccc(Nc2nc(-c3cccs3)cs2)nc1	0.52µM	0.45µM	n	0.45µM	1.4µM	0.24µM
CCOC(=O)c1c(C)[nH]c(C(=O)COC(=O)C2(C)CC2(Cl)Cl)c1C (stereo not drawn)	u	u	n	3.2µM	n	13µM
CCN1CCC(N(Cc2cccc(OC)c2)C(=O)Nc2cccc(C)c2C)CC1	x	x	x	x	x	n
CCn1ccc2c(OCC(=O)Nc3ccccc3C(F)(F)F)cccc2c1=O	x	x	x	x	x	n
N/C(=N\OC(=O)c1cc(Br)ccc1Cl)c1ccccn1	u	u	n	u	11.2µM	3.79µM
CCC(Sc1nnc2c(n1)[nH]c1ccccc12)C(=O)Nc1ccccc1OC (stereo not drawn)	x	x	x	x	n	u
